# Laboratory results published in PubChem BioAssay AID2071 (Sanford-Burnham Center for Chemical Genomics, 2009).
# About 1,700 (0.61%) of roughly 280,000 compounds were called active. The sample holds actives, similar compounds and a random draw of the others, so the mix is not that of the screen. No stated cut-off is given here; in the data, active means inhibition mostly above about 24% (no sharp cut-off); inactive means mostly below about 32%.
# Assay: NALP1 inflammasome inhibitors in reconstituted yeast, colorimetric, S. cerevisiae, triplicate retest (AID 2071)
# Details: S. cerevisiae NALP1/ASC/caspase-1 growth, X-gal OD620, 72 h, stronger effect = higher value
compound,measurement,setting,value
COc1ccc(OCc2cn3c(C)cc(C)nc3n2)cc1,inhibition,at 10 µM unless noted,22.5% (inactive)
COc1ccc(C(=O)CSc2nc(C)cc(C)n2)cc1[N+](=O)[O-],inhibition,at 10 µM unless noted,-10% (inactive)
COc1ccc(C(C[N+](=O)[O-])n2nc(C)cc2C)cc1 (centres undefined),inhibition,at 10 µM unless noted,103% (active)
CN(Cc1cnccn1)C(=O)c1cc(COc2cccc(C(F)(F)F)c2)on1,inhibition,at 10 µM unless noted,-7.1% (inactive)
S=C(Nc1cccc(Cl)c1)Nc1ccc2c(c1)OCCO2,inhibition,at 10 µM unless noted,2% (inactive)
Cc1cccc(C)c1NC(=O)c1ccc(CN2CCc3ccccc3C2)cc1,inhibition,at 10 µM unless noted,29.1% (active)
CN(c1cccc(NC(=O)c2ccc(CN3CCc4ccccc4C3)cc2)c1)S(C)(=O)=O,inhibition,at 10 µM unless noted,-14.2% (inactive)
Cc1ccc(NC(=O)CN2CCc3ccccc3C2)cc1,inhibition,at 10 µM unless noted,-0.6% (inactive)
CCOC(=O)c1ccc(NC(=O)c2cccnc2)cc1,inhibition,at 10 µM unless noted,16.3% (inactive)
S=C(Nc1ccc(Cl)cc1Cl)N1CCCC1,inhibition,at 10 µM unless noted,11% (inactive)
CCC(=O)N1CCc2cc(S(=O)(=O)CCC(=O)N3CCN(c4ccccc4F)CC3)ccc21,inhibition,at 10 µM unless noted,32% (inactive)
O=C(CCCNS(=O)(=O)c1cccc2nsnc12)NCCN1CCN(c2ccccc2F)CC1,inhibition,at 10 µM unless noted,8.8% (inactive)
O=C(CCS(=O)(=O)c1cccc2nsnc12)N1CCN(c2ccccc2F)CC1,inhibition,at 10 µM unless noted,42.9% (active)
CN(C(=O)c1cc2c(=O)n3ccccc3nc2s1)C1CCCCC1,inhibition,at 10 µM unless noted,4.6% (inactive)
CC(=O)NCCNC(=O)c1cc(-c2cccc3ccccc23)nc2ccccc12,inhibition,at 10 µM unless noted,0.4% (inactive)
C=CCOc1cccc(C2C(C(=O)c3ccc(C)o3)=C(O)C(=O)N2CCCn2ccnc2)c1 (centres undefined),inhibition,at 10 µM unless noted,13.4% (inactive)
O=C(CNC(=O)c1ccc(F)cc1)c1ccccc1,inhibition,at 10 µM unless noted,3.2% (inactive)
O=C(C1CC(=O)N(C2CCCCC2)C1)N1CCN(c2ccccc2)CC1 (centres undefined),inhibition,at 10 µM unless noted,4.2% (inactive)
O=C(NCc1cccc(Cl)c1)C1CCC(=O)N(C2CC2)C1 (centres undefined),inhibition,at 10 µM unless noted,15.1% (inactive)
O=C(C1CCC(=O)N(C2CC2)C1)N1CCN(c2ccc(Cl)cc2)CC1 (centres undefined),inhibition,at 10 µM unless noted,26.5% (active)
O=C(NCc1ccccc1)C(=O)NCC1OCCN1S(=O)(=O)c1ccc(Br)cc1 (centres undefined),inhibition,at 10 µM unless noted,8% (inactive)
CN(C)c1nc(Nc2ccc(Cl)c(Cl)c2)nc(N(C)C)n1,inhibition,at 10 µM unless noted,14.2% (inactive)
Nc1nc(Nc2ccccc2)nc(NCCO)c1[N+](=O)[O-],inhibition,at 10 µM unless noted,2.9% (inactive)
OCCNc1nc(Nc2ccc(Cl)c(Cl)c2)nc2ccccc12,inhibition,at 10 µM unless noted,31.9% (active)
O=S(=O)(NC1CC2CCC1C2)c1ccc(Cl)cc1 (centres undefined),inhibition,at 10 µM unless noted,-6% (inactive)
Cc1ccc2c(C)c(C(=O)N3CCN(c4ccncc4)CC3)oc2c1C,inhibition,at 10 µM unless noted,12.6% (inactive)
COc1cc(CN2CCCC(C(=O)c3ccc(SC)cc3)C2)cc(Cl)c1O (centres undefined),inhibition,at 10 µM unless noted,19.3% (inactive)
COc1ccc(S(=O)(=O)N2CCN(C)CC2)c(C)c1,inhibition,at 10 µM unless noted,26.4% (inactive)
COc1ccc(C)cc1Nc1n[n+](-c2ccccc2)c(-c2cccc(Cl)c2Cl)s1,inhibition,at 10 µM unless noted,19.6% (inactive)
Cc1ccccc1C(=O)Nc1ccc(N2CCCCCC2)cc1,inhibition,at 10 µM unless noted,1.4% (inactive)
CCOC(=O)/C(C#N)=C/c1ccc(N2CCCCC2)cc1,inhibition,at 10 µM unless noted,6.6% (inactive)
O=C1C=CC(=O)N1c1ccc(N2CCCCC2)cc1,inhibition,at 10 µM,45.6% (active)
same,inhibition,"triplicate retest, at 20 µM",114%
CCCn1nc2cc(C(=O)NCc3ccccc3)ccc2c1OCC,inhibition,at 10 µM unless noted,34.5% (active)
CCOc1c2ccc(C(=O)NCc3ccc(OC(F)(F)F)cc3)cc2nn1C,inhibition,at 10 µM unless noted,14.9% (inactive)
CCOc1c2ccc(C(=O)NCc3ccc4c(c3)OCO4)cc2nn1C,inhibition,at 10 µM unless noted,30.5% (inactive)
CCc1noc(C)c1C(=O)N1CCCC(N2CCN(c3ccc(F)cc3)CC2)C1 (centres undefined),inhibition,at 10 µM unless noted,15% (inactive)
CCOc1ccc(-n2c(SCC(N)=O)nnc2-c2ccco2)cc1,inhibition,at 10 µM unless noted,7.9% (inactive)
Oc1c(Cl)cc(Cl)c(Cl)c1Cc1c(O)c(Cl)cc(Cl)c1Cl,inhibition,at 10 µM,121% (active)
same,inhibition,"triplicate retest, at 20 µM",100%
Cc1cc(S(=O)(=O)NCC(C)C)ccc1OCC(=O)NC1CC1,inhibition,at 10 µM unless noted,13.3% (inactive)
Cn1c(=O)oc2cc(S(=O)(=O)N3CCC(C(=O)Nc4ccc(OC(F)(F)F)cc4)CC3)ccc21,inhibition,at 10 µM unless noted,22.5% (active)
Cc1ccc2nc(NC(=O)C3CCN(S(=O)(=O)c4ccc5c(c4)oc(=O)n5C)CC3)sc2c1,inhibition,at 10 µM unless noted,0.1% (inactive)
COc1ccc(NC(=O)C2CCN(S(=O)(=O)c3ccc4[nH]c(=O)oc4c3)CC2)c(OC)c1,inhibition,at 10 µM unless noted,-45% (inactive)
COCCCNC(=S)N(CCN(C)C)Cc1cc2cc3c(cc2[nH]c1=O)OCCO3,inhibition,at 10 µM unless noted,8.7% (inactive)
COc1ccc(C(=O)Nc2ccnn2C2CCN(Cc3ccncc3)CC2)cc1,inhibition,at 10 µM unless noted,14.9% (inactive)
COc1cc(C(=O)NC2CCN(Cc3ccccc3)CC2)cc(Cl)c1OC(C)C,inhibition,at 10 µM unless noted,19.9% (inactive)
COc1cc2[nH]c(=O)n(CCC(=O)NC3CCN(Cc4ccccc4)CC3)c(=O)c2cc1OC,inhibition,at 10 µM unless noted,15.6% (inactive)
COc1cc2[nH]c(=O)n(Cc3ccc(C(=O)NC4CCN(Cc5ccccc5)CC4)cc3)c(=O)c2cc1OC,inhibition,at 10 µM unless noted,36.6% (active)
O=C(N/N=C\C1CC=CCC1)c1ccc(Br)o1 (centres undefined),inhibition,at 10 µM unless noted,11.4% (inactive)
CCCn1c(C2CCCN2c2nc(-c3ccc(OC)cc3)cs2)nc2ccccc21 (centres undefined),inhibition,at 10 µM unless noted,21.7% (inactive)
Oc1ccc2ccccc2c1N=Nc1nccs1,inhibition,at 10 µM unless noted,59.8% (active)
Oc1ccc(N=Cc2c(O)ccc3ccccc23)cc1,inhibition,at 10 µM unless noted,-1.8% (inactive)
Oc1ccc(N=Nc2nccs2)c(O)c1,inhibition,at 10 µM unless noted,8.1% (inactive)
O=C(NCCNc1ccc([N+](=O)[O-])cc1Cl)c1ccccc1F,inhibition,at 10 µM unless noted,29.5% (inactive)
COc1ccccc1C1=Nc2cccc3cccc(c23)N1,inhibition,at 10 µM unless noted,9.5% (inactive)
Fc1ccccc1N=C1Nc2cccc3cccc1c23,inhibition,at 10 µM unless noted,-0.1% (inactive)
c1ccc(C2=Nc3cccc4cccc(c34)N2)cc1,inhibition,at 10 µM unless noted,47.7% (active)
O=C(c1noc2c1CCCC2)N1CCc2ccccc2C1,inhibition,at 10 µM unless noted,3.2% (inactive)
COc1ccc(N2CCN(C(=O)c3ccccc3NC(=O)C3=C(C)OCCS3)CC2)cc1,inhibition,at 10 µM unless noted,13.7% (inactive)
COc1cc(-c2c(-c3ccc4c(c3)OCO4)noc2C)ccc1F,inhibition,at 10 µM unless noted,3.9% (inactive)
C=CCNC(=S)N1CCc2[nH]c3ccccc3c2C1,inhibition,at 10 µM unless noted,36.9% (active)
Fc1ccc(NC(=S)N2CCc3[nH]c4ccccc4c3C2)cc1,inhibition,at 10 µM unless noted,-2.7% (inactive)
CCCC(=O)N1CCc2[nH]c3ccccc3c2C1,inhibition,at 10 µM unless noted,12.2% (inactive)
Cc1ccnc(N2C(=O)c3ccc([N+](=O)[O-])cc3C2=O)c1,inhibition,at 10 µM unless noted,4.8% (inactive)
O=C(NCc1ccccc1)C1=C[C@@H](c2ccc(C(F)(F)F)cc2)C[C@@H](OCc2ccc(CO)cc2)O1,inhibition,at 10 µM unless noted,-7.3% (inactive)
O=C(C1=C[C@H](c2ccc(C(F)(F)F)cc2)C[C@H](OCc2ccc(CO)cc2)O1)N1CCN(Cc2ccccc2)CC1,inhibition,at 10 µM unless noted,26.9% (active)
O=C(C1=C[C@H](C2CC2)C[C@H](OCc2ccc(CO)cc2)O1)N1CCN(Cc2ccccc2)CC1,inhibition,at 10 µM unless noted,-5.8% (inactive)
CCN1C(=NCC(C)C)N[C@@H](CCc2ccccc2)[C@H](C(=O)NCC(C)C)[C@H]1C,inhibition,at 10 µM unless noted,-12.1% (inactive)
CCC(CC)c1nnc(NC(=O)C2CCN(C(=O)c3ccco3)CC2)s1,inhibition,at 10 µM unless noted,-1% (inactive)
CC(=O)N1CCN(CC(C)(C)NS(=O)(=O)c2ccc(C)cc2)CC1,inhibition,at 10 µM unless noted,-1% (inactive)
COc1ccc(NC(=O)c2sc3nc(C)nc(N4CCN(c5ccccn5)CC4)c3c2C)c(OC)c1,inhibition,at 10 µM unless noted,-10.9% (inactive)
CC1(C)CCSC(/C=C/c2ccccc2)=N1,inhibition,at 10 µM,53.2% (active)
same,inhibition,"triplicate retest, at 20 µM",102%
CN(C)CCOC1c2ccccc2-c2ccccc21,inhibition,at 10 µM unless noted,6% (inactive)
COc1cccc(OCC(=O)Nc2ccccc2C(N)=O)c1,inhibition,at 10 µM unless noted,1.7% (inactive)
CCCCCCCCCCOC(=O)Cn1c(COc2ccc(C)cc2)[n+](C)c2ccccc21,inhibition,at 10 µM unless noted,24.8% (active)
Cc1ccc(OCc2nc3ccccc3n2C)cc1,inhibition,at 10 µM unless noted,33.1% (inactive)
CCCCCCCCCCOC(=O)Cn1c(COc2cccc(OC)c2)[n+](C)c2ccccc21,inhibition,at 10 µM unless noted,36.3% (active)
CCCCOC(=O)Cn1c(=N)n(CCN(CC)CC)c2ccccc21,inhibition,at 10 µM unless noted,2.6% (inactive)
CCCCOC(=O)Cn1c(=O)n(CC(=O)OCCCC)c2cc(C)ccc21,inhibition,at 10 µM unless noted,-1% (inactive)
O=C(Nc1cccc([N+](=O)[O-])c1)N1CCc2ccccc2C1,inhibition,at 10 µM unless noted,7.7% (inactive)
Oc1c(Cl)cc(Cl)cc1/C=N/c1ncn[nH]1,inhibition,at 10 µM unless noted,15.3% (inactive)
CC/C(=N\NC(=O)c1c(C)nc2ccccn12)c1ccc(Cl)cc1,inhibition,at 10 µM unless noted,8.5% (inactive)
CCOc1ccc(N(CC(=O)NCCOc2ccccc2OC)S(=O)(=O)c2ccccc2)cc1,inhibition,at 10 µM unless noted,3% (inactive)
CN(C)c1ccc(-c2nnc(-c3cccnc3)o2)cc1,inhibition,at 10 µM unless noted,-3.5% (inactive)
O=C(NCc1cccc(C(F)(F)F)c1)c1cccc(S(=O)(=O)N2CCN(Cc3ccccc3)CC2)c1,inhibition,at 10 µM unless noted,9.8% (inactive)
CCn1c(=O)c(C(=O)NCc2ccc3c(c2)OCO3)c(O)c2ccccc21,inhibition,at 10 µM unless noted,4.6% (inactive)
CC(O)C(NS(=O)(=O)c1ccc(Cl)cc1)C(=O)OCc1cc([N+](=O)[O-])cc2c1OCOC2 (centres undefined),inhibition,at 10 µM unless noted,9.8% (inactive)
Nc1ccccc1SCc1cc([N+](=O)[O-])cc2c1OCOC2,inhibition,at 10 µM unless noted,23.8% (active)
CCS(=O)(=O)c1cc([N+](=O)[O-])c(Sc2ccccc2N)s1,inhibition,at 10 µM unless noted,6.4% (inactive)
O=S(=O)(NC1CC1)c1ccc(F)c(F)c1,inhibition,at 10 µM unless noted,3% (inactive)
CN(C)[C@@H]1C(=O)C(C(N)=O)=C(O)[C@@]2(O)C(=O)C3=C(O)c4c(O)ccc(Cl)c4[C@@H](O)[C@H]3C[C@@H]12,inhibition,at 10 µM unless noted,136% (active)
O=C(N/N=C/c1ccccn1)c1cccc(NC(=O)c2ccc(Cl)cc2)c1,inhibition,at 10 µM unless noted,8.8% (inactive)
S=C(NCCCc1ccccc1)Nc1ccc(Br)cc1,inhibition,at 10 µM unless noted,13% (inactive)
COc1ccc(C(=O)C2CCCN(C(=O)c3ccc(OC)o3)C2)c(C)c1 (centres undefined),inhibition,at 10 µM unless noted,14.5% (inactive)
CC(C)CC(=O)Nc1cc(C(F)(F)F)ccc1N1CCOCC1,inhibition,at 10 µM unless noted,39.4% (active)
CC(Sc1nncn1C)C(=O)Nc1cc(C(F)(F)F)ccc1N1CCOCC1 (centres undefined),inhibition,at 10 µM unless noted,6.8% (inactive)
CCC(=O)Nc1cc(C(F)(F)F)ccc1N1CCCC1,inhibition,at 10 µM unless noted,9% (inactive)
